The source made the active and inactive calls.

For one assay, the target named is Albumin (Bos taurus) (UniProt P02769). Description: compounds binding labelled BSA control protein – biochemical, small-molecule microarray, Alexa647 label, 635/667 nm fluorescence, artefact control for SMM control protein annotation, profiling panel (AID 1118).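 Note: score merges 667 nm emission intensity and signal-to-noise per printed compound spot.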 The note with it: BSA-A647 binding, fluorescence 635 nm, higher = more signal.
The nature of assay [1]: probe aXIP binding to arrayed compounds – biochemical, NeuroSMM set, 635/667 nm fluorescence, primary screen (AID 1119).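 Note: probe is the protein aXip251-270 applied at 1 µg/mL to compound-printed slides; binding of probe to printed compounds measured as 667 nm fluorescence plus signal to noise.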 The note with it: small-molecule microarray, higher = more signal, called active from +8 up or from −8 down.
Assay [2] in a line: probe aNOTCH3 binding on compound microarray – biochemical, small-molecule microarray, 635/667 nm fluorescence, primary screen (AID 1120).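 Note: probe is a biotin-tagged antibody raised against NOTCH3 rather than NOTCH3 protein; score merges spot fluorescence near 667 nm with spot signal to noise.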 The note with it: higher = more signal.
The nature of assay [3]: probe aNOTCH2 binding on compound microarray – biochemical, small-molecule microarray, 635/667 nm fluorescence, primary screen (AID 1121).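 Note: score merges feature fluorescence read at 667 nm with its signal to noise.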 The note with it: higher = more signal.
Assay [4] deals with Carbonic anhydrase 2 (Homo sapiens) (UniProt P00918). Description: compounds binding carbonic anhydrase 2 – biochemical, small-molecule microarray, Alexa647-labelled CAII, profiling panel (AID 1122). The note with it: CAII-A647 binding fluorescence, higher = more signal.
The nature of assay [5]: COS7 lysate on small-molecule microarray, probe aHis, 635 nm (AID 1123).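 Note: z-score combines 667nm fluorescence intensity with signal-to-noise per printed compound spot.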 The note with it: COS7 cell lysate, fluorescence, higher = more signal.
The nature of assay [6]: probe aLAP1 signal on lysate-treated microarray – cell lysate, small-molecule microarray, COS7 lysate, primary screen (AID 1124).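 Note: lysate comes from COS7 cells expressing LAP1 and is applied at 0.3 µg/mL; score merges spot fluorescence near 667 nm with signal-to-noise over triplicate slides.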 Conditions: probe aLAP1, fluorescence, higher = more signal.
Another assay has as its system Sam68 (KHDRBS1). Put plainly: compounds binding KHDRBS1 protein – biochemical, small-molecule microarray, 635 nm fluorescence, primary screen (AID 1125).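 Note: score merges 667 nm channel intensity with signal to noise over triplicate slides.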 The note with it: higher = more signal.
The subject of assay [7] is Chordin-like protein 2 (CHRDL2). Description: compounds binding chordin-like 2 – biochemical, small-molecule microarray, 635 nm fluorescence, primary screen (AID 1126).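 Note: printed compound slides probed with Chrdl2 protein at 4 µg/mL for 1 h at 4 C; score merges 667 nm emission intensity with signal to noise over three replicate slides.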 Conditions: fluorescence 635 nm, higher = more signal.
For assay [8], the target named is Concanavalin-A (Canavalia ensiformis) (UniProt P02866). Description: compounds binding concanavalin A lectin – biochemical, small-molecule microarray, Alexa647 label, 635 nm, artefact control for SMM control protein annotation, primary screen (AID 1127).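 Note: z combines 667 nm emission intensity with signal-to-noise across three replicate slides.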 Conditions: ConA-A647 binding fluorescence, higher = more signal.
Chain of Concanavalin-A (Canavalia ensiformis) (P02866 whole entry, looked up): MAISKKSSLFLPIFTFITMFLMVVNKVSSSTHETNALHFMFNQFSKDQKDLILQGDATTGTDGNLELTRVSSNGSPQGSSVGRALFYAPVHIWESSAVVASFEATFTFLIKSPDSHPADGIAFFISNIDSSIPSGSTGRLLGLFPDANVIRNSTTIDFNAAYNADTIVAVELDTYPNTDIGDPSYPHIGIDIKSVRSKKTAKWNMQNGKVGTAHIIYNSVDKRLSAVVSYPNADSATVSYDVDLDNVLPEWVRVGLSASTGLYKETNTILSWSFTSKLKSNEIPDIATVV

Chain of Albumin (Bos taurus) (P02769 whole entry, looked up): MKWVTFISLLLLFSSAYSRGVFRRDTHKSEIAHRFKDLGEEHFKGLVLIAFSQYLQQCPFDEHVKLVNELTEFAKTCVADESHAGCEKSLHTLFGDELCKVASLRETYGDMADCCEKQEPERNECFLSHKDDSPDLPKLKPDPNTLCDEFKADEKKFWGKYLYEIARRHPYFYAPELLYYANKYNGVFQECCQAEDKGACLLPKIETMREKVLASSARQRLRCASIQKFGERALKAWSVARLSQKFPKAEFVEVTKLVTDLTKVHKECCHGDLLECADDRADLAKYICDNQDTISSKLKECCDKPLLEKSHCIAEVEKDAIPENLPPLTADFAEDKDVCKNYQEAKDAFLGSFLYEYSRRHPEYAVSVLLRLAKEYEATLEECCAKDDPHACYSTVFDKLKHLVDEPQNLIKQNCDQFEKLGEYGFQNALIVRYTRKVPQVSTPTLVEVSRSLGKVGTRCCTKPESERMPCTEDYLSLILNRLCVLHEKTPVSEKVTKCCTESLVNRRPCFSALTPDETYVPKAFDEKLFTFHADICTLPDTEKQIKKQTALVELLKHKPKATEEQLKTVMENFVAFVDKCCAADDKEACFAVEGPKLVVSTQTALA

On to `C=CCC(OC(C)=O)[C@@H]1[C@@H](N(Cc2cccc3ccccc23)C(=O)c2cccc3ccccc23)c2cc(OCCCO)ccc2N1C(=O)c1ccc2ccccc2c1` (stereo not given in full), for which the composite z-score is 0.0949 with Albumin (Bos taurus); 0.0676 in assay [2]; -0.0883 in assay [3]; 0.206 in [4]; -0.203 in assay [5]; -0.225 in assay [6]. In addition, the composite z-score in the assay on Sam68 (KHDRBS1) was -0.047; in [7] it was 0.0526; in assay [8], -0.0264. The composite Z-score in assay [1] was 0.128 (inactive).
As to `NC(=O)[C@@H]1[C@H]2C(=O)O[C@H](c3ccccc3)[C@H](c3ccccc3)N2[C@H](c2ccc(OCCO)cc2)[C@@]12C(=O)Nc1ccc(C#CCCO)cc12`, the composite z-score is 0.629 with Albumin (Bos taurus); -0.12 in assay [2]; -0.0681 in [3]; 0.407 in assay [4]; 0.661 in [5]; 0.959 in assay [6]. For the same compound, the composite z-score in the assay on Sam68 (KHDRBS1) is 0.837; in [7] it was -0.178; in [8], 0.557. For the same compound, the composite Z-score in assay [1] was 0.238 (inactive).
Consider `COCCOC(=O)N1C(=O)[C@@]2(c3cc(C#CC4(O)CCCCCC4)ccc31)[C@H](C(=O)N1CCN(c3ncccn3)CC1)[C@H]1C(=O)O[C@H](c3ccccc3)[C@H](c3ccccc3)N1[C@@H]2c1ccccc1OCCO`, for which the composite z-score was -0.22 with Albumin (Bos taurus); 0.22 in [2]; -0.0826 in assay [3]; 0.384 in [4]; 0.506 in assay [5]; -0.176 in assay [6]. Moreover, the results for the composite z-score (in the assay on Sam68 (KHDRBS1); in assay [7]; in assay [8]) were 1.26, 0.902 and 1.13, respectively. The composite Z-score in assay [1] is 0.572 (inactive).
`Cc1ccc(S[C@]2(C(=O)NCc3ccccc3)CC(=O)N(Cc3cc(C(F)(F)F)cc(C(F)(F)F)c3)[C@@H]2c2ccc(CO)cc2I)cc1`: the composite z-score with Albumin (Bos taurus) is -0.618; in [2], -0.338; in assay [3] it was -0.161; in assay [4], 0.699; in assay [5], 0.67; in [6], 0.0779. For the same compound, the composite z-score in the assay with Sam68 (KHDRBS1) was -0.191; in [7], -1.77; in [8], -1.54. In addition, the composite Z-score in assay [1] is -0.244 (inactive).
In the case of `O=C1c2ccccc2[C@](Cc2ccccc2I)(C(=O)NC2CC2)[C@H](c2ccc(CO)cc2)N1Cc1ccccc1C(F)(F)F`, the composite z-score with Albumin (Bos taurus) is 0.502; in assay [2] it was 0.134; in [3], -0.0986; in assay [4], 0.66; in assay [5], 1.88; in assay [6] it was 0.43. The figures for the composite z-score (in the assay with Sam68 (KHDRBS1); in [7]; in [8]) were 0.456, -0.941 and 0.847, respectively. Besides, the composite Z-score in [1] was 0.0029 (inactive).
Consider `COCCOC(=O)N1C(=O)[C@@]2(c3cc(C#CCNC(N)=O)ccc31)[C@H](c1ccc(OCCO)cc1)N1[C@H](c3ccccc3)[C@H](c3ccccc3)OC(=O)[C@H]1[C@@H]2C(N)=O`, for which the composite z-score in the assay with Albumin (Bos taurus) was 0.319; in assay [2], 0.116; in [3], -0.01; in [4], 0.264; in [5], 1.13; in [6], 0.439. Also, the values for the composite z-score (in the assay on Sam68 (KHDRBS1); in assay [7]; in [8]) were 1.13, 0.457 and 1.08, respectively. The composite Z-score in assay [1] was 0.658 (inactive).
Regarding `COC(=O)[C@@]1(Cc2ccc(OC)cc2)[C@H]2c3cc(C(=O)N4CCCC4)n(Cc4ccc(S(C)(=O)=O)cc4)c3C[C@H]2CN1C(=O)c1ccccc1`, the composite z-score was 1.03 with Albumin (Bos taurus); 0.264 in assay [2]; 0.36 in [3]; 0.583 in assay [4]; 2.22 in assay [5]; -0.272 in [6]. Moreover, the composite z-score was 0.838 in the assay on Sam68 (KHDRBS1), -0.737 in [7] and 0.417 in assay [8]. The composite Z-score in assay [1] is 0.602 (inactive).
On to `O=C1C[C@@](C(=O)NCc2ccccc2)(c2ccc([N+](=O)[O-])cc2)[C@@H](c2ccc(CO)cc2I)N1CC12CC3CC(CC(C3)C1)C2`, for which the composite z-score with Albumin (Bos taurus) is 0.59; in [2], -0.223; in assay [3] it was -0.14; in assay [4], 0.721; in assay [5], 2.25; in [6] it was 0.0884. The composite z-score with Sam68 (KHDRBS1) was 1.21; in assay [7] it was 0.542; in assay [8], 0.999. The composite Z-score in assay [1] was -0.0102 (inactive).
`CC1CC/C=C\[C@H]2OC34C=CCN(C(C)(C)C)C(=O)[C@H]3N(C(CO)C(C)C)C(=O)[C@@H]4C2C(=O)O1` (stereo not given in full): the composite z-score is -0.667 with Albumin (Bos taurus); -0.0647 in [2]; -0.0974 in assay [3]; 0.867 in assay [4]; 1.37 in assay [5]; 0.876 in assay [6]. The composite z-score in the assay with Sam68 (KHDRBS1) is 0.117; in [7] it was -0.165; in [8] it was -0.268. For the same compound, the composite Z-score in assay [1] was 0.148 (inactive).
As for `COc1cc(NN2C(C(O)c3ccc(I)cc3)C=CC3C(=O)N(c4ccccc4)C(=O)C32)cc(OC)c1OC` (stereo not given), the composite z-score was 0.499 with Albumin (Bos taurus); 0.185 in [2]; -0.0501 in [3]; 0.758 in [4]; 3.02 in [5]; 0.0865 in assay [6]. The composite z-score was 1.32 with Sam68 (KHDRBS1), -0.357 in [7] and 1.01 in [8]. For the same compound, the composite Z-score in [1] was 1.59 (inactive).
In the case of `O=C1OCCC=C[C@H]2OC34C=CCN(c5ccc(Cl)cc5)C(=O)[C@H]3N(CCCCCCO)C(=O)[C@@H]4C12` (stereo not given in full), the composite z-score with Albumin (Bos taurus) is -0.418; in assay [2], -0.122; in assay [3], -0.218; in assay [4], 0.802; in assay [5] it was -0.328; in assay [6] it was -0.256. The composite z-score in the assay on Sam68 (KHDRBS1) is -0.156; in assay [7] it was -1.16; in assay [8], -0.941. For the same compound, the composite Z-score in [1] is 0.318 (inactive).
For `CC(C)C(=C=CC[C@H](O)c1cccc(OCCO)c1)CCO`, the composite z-score in the assay with Albumin (Bos taurus) was 0.361; in assay [2], -0.173; in assay [3], -0.14; in [4], 0.512; in assay [5], 0.397; in [6] it was -0.207. The values for the composite z-score (in the assay with Sam68 (KHDRBS1); in [7]; in assay [8]) were -0.126, -0.298 and -0.0543, respectively. The composite Z-score in assay [1] is 0.372 (inactive).
In the case of `C=C(CCCC)C(=O)CC[C@@H](OC(=O)c1cccnc1)c1ccc(OCCO)cc1`, the composite z-score in the assay with Albumin (Bos taurus) was -0.409; in assay [2], -0.0144; in assay [3], -0.0357; in [4], 0.718; in assay [5], 0.719; in assay [6] it was 0.488. The results for the composite z-score (with Sam68 (KHDRBS1); in [7]; in assay [8]) were 0.947, 0.894 and 0.239, respectively. The composite Z-score in assay [1] was 0.97 (inactive).
Turning to `COC(=O)C(CC#Cc1ccc2c(c1)[C@]1(C(=O)N2)[C@H](c2ccc(O)cc2)N2[C@H](c3ccccc3)[C@H](c3ccccc3)OC(=O)[C@H]2[C@@H]1C(=O)N1CCCCCCC1)C(=O)OC`, the composite z-score with Albumin (Bos taurus) is 0.631; in assay [2], 1.29; in assay [3], -0.0586; in assay [4] it was 0.816; in assay [5] it was 2.46; in assay [6], 1.18. Further, the composite z-score in the assay on Sam68 (KHDRBS1) is 1.29; in assay [7], 1.13; in assay [8] it was 1.14. Moreover, in assay [1], the composite Z-score is 1.71 (inactive).
Turning to `CCOC(=O)C1=CC[C@@H](c2ccccc2)N(S(=O)(=O)c2ccc(C)cc2)[C@H]1C=Cc1ccccc1`, the composite z-score with Albumin (Bos taurus) is 0.725; in [2], 0.0372; in [3], -0.0569; in assay [4], 0.707; in [5] it was 1.03; in assay [6], 0.827. The composite z-score is 0.602 with Sam68 (KHDRBS1), -0.19 in [7] and 0.81 in assay [8]. Further, the composite Z-score in [1] was 0.206 (inactive).
For the compound `CN1C(=O)C2C=CC(C(O)c3cc(C(F)(F)F)cc(C(F)(F)F)c3)N(NC(=O)OC(C)(C)C)C2C1=O` (stereo not given), the composite z-score with Albumin (Bos taurus) is 1.04; in assay [2], 0.465; in assay [3], 0.0753; in assay [4], 0.604; in assay [5], 2.87; in assay [6], 0.403. In addition, the composite z-score with Sam68 (KHDRBS1) was 1.3; in assay [7], -1.08; in [8] it was 1.17. The composite Z-score in assay [1] is 0.622 (inactive).
`CCOC(=O)C[C@H]1[C@H](OC(=O)c2ccc(-c3ccccc3)cc2)[C@@H](NC(=O)CC(C)C)c2cc(OCCCO)ccc2N1C(=O)c1ccccc1`: the composite z-score with Albumin (Bos taurus) is 0.506; in assay [2], -0.0057; in assay [3], -0.124; in assay [4], 0.108; in assay [5], 0.806; in assay [6] it was -0.2. Moreover, the composite z-score in the assay on Sam68 (KHDRBS1) came out at 1.03; in assay [7], 0.0549; in assay [8], 0.27. In addition, the composite Z-score in assay [1] was -0.221 (inactive).

Source of the values: PubChem BioAssay.
